These results are taken from PubChem BioAssay (NCI).

The panel holds about 83,000 compounds, 20% with a hit somewhere; the sample as a whole holds those more often.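 Method: cells in 96-well plates; compound added at one concentration; 48 h incubation; percent growth measured; values under 10 scored active.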 Unmarked numbers belong to inactive results. Calls of active or inactive are those of the source.

Test systems include NCI-H23 lung; NCI-H226 lung; NCI-H322M lung; HOP-62 NSCLC; NCI-H460 lung; NCI-H522 lung; A549/ATCC NSCLC; 786-0 renal; COLO 205 colon; DU-145 prostate; K-562 leukemia; MALME-3M melanoma; MDA-MB-231 breast; RXF 393 renal; SF-268 CNS; SF-295 CNS; SF-539 CNS; UACC-257 melanoma; M14 melanoma.
Assay in all cases: NCI-60 one-dose screen, 48 h (100 = growth as untreated, 0 = no growth, -100 = all killed)
Holding throughout (details): 10 µM unless noted

With `O=C(c1ccc(O)c(C(=O)N2Cc3ccc(OCCC[P+](c4ccccc4)(c4ccccc4)c4ccccc4)cc3C2)c1)N1Cc2cccc(F)c2C1`, the growth with NCI-H23 lung was 87.3%; with NCI-H226 lung, 92.3%; in the test on NCI-H322M lung, 94.3%; with HOP-62 NSCLC, 102%; with NCI-H460 lung it was 69.7%; in the test with NCI-H522 lung, 72.9%. Besides, the growth is 99.8% in the test on A549/ATCC NSCLC; 98.5% with 786-0 renal; 52.3% with COLO 205 colon; 99% in the test on DU-145 prostate; 27.1% with K-562 leukemia; 73.2% in the test on MALME-3M melanoma. Moreover, the growth with MDA-MB-231 breast was 92.9%; with RXF 393 renal, 96.4%; in the test on SF-268 CNS it was 92.7%; with SF-295 CNS, 84.9%; in the test with SF-539 CNS it was 55.6%; in the test on UACC-257 melanoma, 48.5%. In addition, in the test with M14 melanoma, the growth is 95.1%.

On to `CCNC(=O)N1CCc2cc(OC)c(OCCc3ccc(OC)cc3)cc2C1c1ccc([N+](=O)[O-])cc1C` (stereo not given), for which the growth in the test with NCI-H23 lung is 21.2%; with NCI-H226 lung, 38%; with NCI-H322M lung, 45.4%; with HOP-62 NSCLC, 25.9%; with NCI-H460 lung, 2.37% (active); in the test on NCI-H522 lung it was -8.41% (active). The growth in the test on A549/ATCC NSCLC was 11.7%; in the test on 786-0 renal, 18.2%; with COLO 205 colon, 25.8%; with DU-145 prostate it was 20.7%; in the test on K-562 leukemia, 13.7%; in the test with MALME-3M melanoma, 63.8%. The growth with MDA-MB-231 breast was 17.7%; in the test with RXF 393 renal it was -9.58% (active); in the test with SF-268 CNS, 32%; in the test on SF-295 CNS, 10.8%; with SF-539 CNS, 9.83% (active); with UACC-257 melanoma, 46.6%. Further, in the test with M14 melanoma, the growth is 23.4%.

Consider `O=S(=O)(Nc1ccc(I)cc1Cl)c1ccc(-c2cnc(C3CC3)o2)cc1`, for which the growth was 45.4% with NCI-H23 lung; 62.5% with NCI-H226 lung; 64.8% in the test on NCI-H322M lung; 52.7% with HOP-62 NSCLC; 28.8% in the test with NCI-H460 lung; 34% in the test with NCI-H522 lung. Besides, the growth in the test with A549/ATCC NSCLC was 54.6%; in the test with 786-0 renal it was 40.4%; in the test with COLO 205 colon, 50.2%; in the test with DU-145 prostate, 50.2%; in the test on K-562 leukemia it was 19.8%; in the test with MALME-3M melanoma, 47.3%. Moreover, the growth in the test on MDA-MB-231 breast is 57.5%; in the test with RXF 393 renal it was -4.05% (active); with SF-268 CNS it was 58.9%; in the test with SF-295 CNS it was 2.33% (active); in the test with SF-539 CNS, 21.4%; in the test with UACC-257 melanoma, 58.5%. The growth in the test on M14 melanoma is 29.6%.

On to `c1ccc(C(c2nc3ncncc3[nH]2)N2CSc3nc4ccccc4n3C2)cc1` (stereo not given), for which the growth in the test on NCI-H23 lung was 107%; in the test with NCI-H226 lung it was 98.7%; in the test with NCI-H322M lung, 106%; in the test with HOP-62 NSCLC it was 96.6%; in the test with NCI-H460 lung it was 107%; in the test on NCI-H522 lung it was 98.2%. The growth was 107% with A549/ATCC NSCLC; 101% in the test with 786-0 renal; 110% in the test with COLO 205 colon; 110% with DU-145 prostate; 96.5% with K-562 leukemia; 81.1% in the test with MALME-3M melanoma. For the same compound, the growth is 98.9% with MDA-MB-231 breast; 98.1% with SF-268 CNS; 101% with SF-295 CNS; 95.3% in the test with SF-539 CNS; 104% in the test on UACC-257 melanoma.

With `O=S(=O)(NC1c2ccccc2C[C@H]1O)c1ccc(Cl)cc1Cl` (stereo not given in full), the growth was 92.3% in the test with NCI-H23 lung; 93.6% in the test with NCI-H226 lung; 94.6% in the test on NCI-H322M lung; 103% in the test on HOP-62 NSCLC; 101% in the test with NCI-H460 lung; 98.3% in the test on NCI-H522 lung. Moreover, the growth was 93.5% in the test on A549/ATCC NSCLC; 102% in the test with 786-0 renal; 114% in the test on COLO 205 colon; 114% in the test on DU-145 prostate; 95.2% in the test with K-562 leukemia; 93.6% in the test with MALME-3M melanoma. For the same compound, the growth with MDA-MB-231 breast was 99.5%; with RXF 393 renal, 107%; in the test with SF-268 CNS, 96.7%; with SF-295 CNS, 108%; in the test on SF-539 CNS, 101%; in the test with UACC-257 melanoma, 102%. Further, the growth with M14 melanoma was 92.3%.

In the case of `Cc1ccc(C2=Nn3c(nnc3-c3ccccc3)SC2)cc1`, the growth was 36.6% in the test with NCI-H23 lung; 61.2% in the test on NCI-H226 lung; 60.8% in the test with NCI-H322M lung; 27.5% with HOP-62 NSCLC; 11.1% with NCI-H460 lung; -2.45% (active) in the test with NCI-H522 lung. Besides, the growth was 44.6% in the test on A549/ATCC NSCLC; 46.8% with 786-0 renal; 3.27% (active) with COLO 205 colon; 22.2% in the test on DU-145 prostate; 15.7% with K-562 leukemia; 59.5% with MALME-3M melanoma. Moreover, the growth in the test on MDA-MB-231 breast was 51.4%; in the test on RXF 393 renal it was -6.84% (active); with SF-268 CNS, 49.5%; in the test with SF-295 CNS it was 10.4%; in the test with SF-539 CNS it was 11.2%; in the test with UACC-257 melanoma, 55.5%. For the same compound, in the test with M14 melanoma, the growth is 12.2%.

Turning to `COc1ccc(-c2nc3cc(Cl)c(Cl)cc3n2CC(=O)N=Nc2c(O)[nH]c3ccc(OC)cc23)cc1`, the growth with NCI-H23 lung was 38.7%; in the test on NCI-H226 lung it was -38.3% (active); in the test on NCI-H322M lung, 80.4%; in the test on HOP-62 NSCLC, 43.2%; in the test on NCI-H460 lung it was 56.1%; in the test on NCI-H522 lung it was 69.3%. For the same compound, the growth with A549/ATCC NSCLC was 59.8%; with 786-0 renal it was 82.5%; in the test with COLO 205 colon, 31.9%; in the test with DU-145 prostate, 5.81% (active); in the test with K-562 leukemia, 49.2%; in the test with MALME-3M melanoma it was 41.2%. Also, the growth in the test with MDA-MB-231 breast was 52%; with RXF 393 renal, -29.8% (active); in the test on SF-268 CNS, 78.3%; in the test on SF-295 CNS, 66.5%; with SF-539 CNS, 47.2%; in the test on UACC-257 melanoma, 87.9%. In addition, the growth in the test with M14 melanoma was 56.8%.

For the compound `CCOC(=O)c1c(Nc2ccccc2)nn2c(-c3ccc(OC)cc3)ccnc12`, the growth was 86% in the test on NCI-H23 lung; 93.5% with NCI-H226 lung; 87.1% in the test with NCI-H322M lung; 95.3% in the test on HOP-62 NSCLC; 93.5% in the test on NCI-H460 lung; 88.1% in the test on NCI-H522 lung. Further, the growth in the test with A549/ATCC NSCLC is 88.7%; in the test with 786-0 renal it was 64.5%; in the test with COLO 205 colon, 99.9%; in the test on DU-145 prostate, 90.8%; in the test on K-562 leukemia, 45.3%; in the test on MALME-3M melanoma, 87.6%. The growth is 79.4% in the test on MDA-MB-231 breast; -2.68% (active) with RXF 393 renal; 101% in the test with SF-268 CNS; 89.5% with SF-295 CNS; 83.8% in the test on SF-539 CNS; 110% with UACC-257 melanoma. For the same compound, in the test on M14 melanoma, the growth is 96%.
